Molecules are shown by their SMILES. Values joined by “and” are separate entries in the source; they are usually repeats but may differ in a detail not shown here. Equal values may be shown once. Records with an inconclusive call do not appear. Active and inactive are the calls of the source. Unless noted, calls come from the whole dose curve.

Here are results for five compounds from PubChem BioAssay (NCATS).

In assay [1] the target is Estrogen receptor (Homo sapiens) (UniProt P03372). Briefly: qHTS assay for small molecule antagonists of estrogen receptor alpha signaling (AID 588513; active = well fitted curve in the direction sought with a large enough effect in the signal ratio, with a control signal flat, not every such curve was filed as active; the % refers to the signal ratio; note: % is set by controls: 0 for no effect and ±100 for the full control effect). Summed up:
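Beta-lactamase reporter, antagonist mode, HEK 293 GripTite cells; 0.5nM E2 stimulus, 18 h, 37 C; CCF4 dye 2 h RT; fluorescence. IC50 and efficacy from Hill fits, normalized to E2 and DMSO.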

Assay [2] has the same target. Briefly: qHTS assay for small molecule agonists of estrogen receptor alpha signaling (AID 588514).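 Note: 0% = vehicle only and 100% = reference agonist; nearly all actives have a fitted effect of over 70% in size.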 A digest of the protocol: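 ER-alpha-UAS-bla GripTite HEK293 cells, 5000/well in 2% charcoal/dextran-stripped FBS medium, treated with compound titrations 18 h at 37 C. CCF4 beta-lactamase read by fluorescence after 2 h RT; normalised to 20 nM 17-beta-estradiol (100%) and DMSO (0%), Hill fit for EC50 and efficacy.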

For assay [3], the target named is Peroxisome proliferator-activated receptor delta (Homo sapiens) (UniProt Q03181). Put plainly: qHTS assay for small molecule agonists of peroxisome proliferator-activated receptor delta signaling (AID 588534).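 Note: 0% = DMSO basal wells and 100% = positive control agonist at 10 µM.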 A digest of the protocol: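 Cells carrying a PPAR-delta beta-lactamase reporter were treated with compounds for 18 h at 37 °C in agonist mode. CCF4 fluorescence was read after 2 h; EC50 and efficacy from Hill fits.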

Assay [4] addresses Peroxisome proliferator-activated receptor gamma (Homo sapiens) (UniProt P37231). Put plainly: qHTS assay for small molecule agonists of peroxisome proliferator-activated receptor gamma signaling (AID 588536; active = well fitted curve in the direction sought with a large enough effect in the signal ratio, with a control signal flat, not every such curve was filed as active; the % refers to the signal ratio;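 note: 0% = DMSO basal wells and 100% = rosiglitazone at 2 µM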). A digest of the protocol:
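Test agents, titrated, stimulated HEK293 UAS-bla cells overnight (16 h, 37 C). Substrate CCF4 was then added for two hours at room temperature before fluorescence reading.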

Assay [5] shares this target. Put plainly: qHTS assay for small molecule antagonists of peroxisome proliferator-activated receptor gamma signaling (AID 588537; active = well fitted inhibition curve with a large enough effect in the signal ratio, with a control signal flat, not every such curve was filed as active; the % refers to the signal ratio;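 note: reporter cells co-stimulated with 50 nM rosiglitazone agonist during compound treatment; % of control where 0% means no effect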). Summed up:
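Antagonist mode, beta-lactamase reporter in HEK293; charcoal/dextran FBS 1%; 3000 cells/well, 37 C 6-6.5 h; cpd titration + rosiglitazone 50 nM final, 16 h 37 C; CCF4, 2 h RT; 460/530 nm; Hill fit → IC50, efficacy.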

Assay [6] concerns the target Vitamin D3 receptor (Homo sapiens) (UniProt P11473). Briefly: qHTS assay for small molecule antagonists of vitamin D receptor signaling (AID 588541).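 Note: receptor activated by calcitriol during compound treatment; series mostly up to about 77 µM; % is set by controls: 0 for no effect and ±100 for the full control effect.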 Summed up: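 Antagonist-mode beta-lactamase reporter assay: HEK293T VDR-UAS-bla cells were exposed to titrated compound alongside 1-alpha,25-dihydroxyvitamin D3 at 3 nM final for 16 h. Values were normalized to the 50 nM agonist control and DMSO basal, with IC50 and efficacy from Hill equation fits.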

A short description of assay [7]: qHTS assay for small molecule agonists of retinoid X receptor alpha signaling (AID 588544).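 For activation: 0% = DMSO basal wells and 100% = reference agonist.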 The settings on record: HEK293T RXRa-UAS-bla, beta-lactamase reporter, 18 h; 530 nm emission.
Assay [8] deals with Retinoic acid receptor RXR-alpha (Homo sapiens) (UniProt P19793). The assay is described as above.
For assay [9], the target named is Thyroid hormone receptor beta (Homo sapiens) (UniProt P10828). Put plainly: qHTS assay for small molecule agonists of thyroid hormone receptor beta signaling (AID 588545).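 Note: 0% = DMSO only and 100% = 10 nM T3.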 A digest of the protocol:
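Beta-lactamase reporter activity under TR response element control is measured in HEK 293 cells after 18 hrs compound exposure. Signal is ratiometric CCF4 fluorescence, 460/530 nm.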

A short description of assay [10]: qHTS assay for small molecule antagonists of retinoid X receptor alpha signaling (AID 588546; active = well fitted inhibition curve with a large enough effect in the signal ratio, with a control signal flat, not every such curve was filed as active; the % refers to the signal ratio;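 note: cells stimulated with 9-cis-retinoic acid as agonist; % is set by controls: 0 for no effect and ±100 for the full control effect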). The conditions noted are these: HEK293T RXRa-UAS-bla, beta-lactamase ratio, antagonist mode; measured here: W530 green channel, cytotoxicity proxy. Summed up:
(§1)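 Beta-lactamase reporter inhibition, read as CCF4 fluorescence ratio (ex 405, em 460/530 nm) after 2 h at RT. HEK293T UAS-bla cells, 2500/well, were stimulated with 9-cis-RA at 500 or 100 nM final alongside test compound for 18 h at 37 C.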

Assay [11] deals with Retinoic acid receptor RXR-alpha (Homo sapiens) (UniProt P19793). Described as above. The settings on record: HEK293T RXRa-UAS-bla, beta-lactamase ratio, antagonist mode. Summed up: as §1
Assay [12] deals with Thyroid hormone receptor beta (Homo sapiens) (UniProt P10828). Briefly: qHTS assay for small molecule antagonists of thyroid hormone receptor beta signaling (AID 588547; active = well fitted inhibition curve with a large enough effect in the signal ratio, with a control signal flat, not every such curve was filed as active; the % refers to the signal ratio;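 note: cells stimulated with 0.4 nM T3 agonist during compound exposure; series mostly up to about 77 µM; % is set by controls: 0 for no effect and ±100 for the full control effect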). The conditions noted are these: TR-UAS-bla HEK293, beta-lactamase ratio, antagonist mode, 18 h. Summed up: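 Inhibition of T3-driven (0.4nM final) beta-lactamase reporter activity was measured over 0.59 nM to 92 uM compound after 18 h at 37 C. The cells were GripTite HEK293 TR-UAS-bla in charcoal/dextran-stripped serum, with CCF4 ratio read-out and IC50 from Hill fits.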

Assay [13] is described as follows: qHTS assay for small molecule activators of the p53 signaling pathway (AID 651743; active = well fitted activation curve with a large enough effect in the signal ratio, not every such curve was filed as active; the % refers to the signal ratio; note: series mostly up to about 92 µM; % of control where 0% means no effect). The conditions noted are these: HCT-116 p53RE-bla, beta-lactamase FRET ratio, 16 h; activation: stronger effect = higher value. Summed up: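 Read-out is fluorescence intensity from the LiveBLAzer B/G FRET substrate, added for 2 hours at room temperature after HCT-116 p53RE-bla cells had been incubated with compounds for 16 hours at 37 C.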

Assay [14] can be described thus: qHTS assay for environmental chemicals that activate the Aryl hydrocarbon Receptor (AhR) signaling pathway (AID 651777; active = well fitted curve in the direction sought with a large enough effect; an effect the other way counts as inactive or inconclusive; note: % of control where 0% means no effect; nearly all actives have a fitted effect of over 15% in size). The settings on record: 1A2-DRE human hepatoma cells, luciferase, 24 h; activation: stronger effect = higher value. A digest of the protocol: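 Luminescence (One-Glo, 30 min, room temperature) reports AhR-driven luciferase in stably transfected human hepatoma cells bearing DRE and CYP1A2 promoter. Cells (1,200/well) were treated with compound for 24 hr at 37 C in qHTS format.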

Assay [15] deals with Peroxisome proliferator-activated receptor alpha (Homo sapiens) (UniProt Q07869). Put plainly: qHTS assay for small molecule agonists of the peroxisome proliferator-activated receptor alpha (PPARalpha) signaling pathway (AID 651778; active = well fitted curve in the direction sought with a large enough effect; an effect the other way counts as inactive or inconclusive; note: % of control where 0% means no effect). The conditions noted are these: PathHunter PPARalpha complementation, chemiluminescence, 6 h; max response: stronger effect = higher value. Summed up: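 Chemiluminescence from complemented enzyme reported PPARalpha activation in cells after 6 hr of compound treatment at 37 C. The detection reagent was incubated for 60 min at room temperature, and compounds were scored as agonists.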

Assay [16] in a line: qHTS assay for small molecule agonists of the antioxidant response element (ARE) signaling pathway measured by Nrf2-dependant transcriptional activity (AID 720636; active = well fitted curve in the direction sought with a large enough effect in the repeat runs; an effect the other way counts as inactive or inconclusive; note: % of control where 0% means no effect). Summed up: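 Nrf2-dependent transcription read as ONE-Glo luciferase signal from ARE-luc HepG2 reporter cells after 16 hr compound treatment at 37 C, 5% CO2, in assay medium with 1% dialyzed FBS.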
Assay [17] can be described thus: qHTS assay for small molecule agonists of the antioxidant response element (ARE) signaling pathway measured by Nrf2-dependant transcriptional activity - cell viability counter screen (AID 720653; active = well fitted curve in the direction sought with a large enough effect in the repeat runs; an effect the other way counts as inactive or inconclusive; note: % is set by controls: 0 for no effect and ±100 for the full control effect). The settings on record: ARE-bla HepG2 viability, CellTiter-Glo ATP luminescence, 16 h; max response: stronger effect = lower value. Summed up: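 Cytotoxicity counter screen: intracellular ATP quantified by CellTiter-Glo luminescence in the same ARE-bla HepG2 plates, after 16 h compound exposure and a 2 h beta-lactamase substrate step.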

Assay [18] in a line: qHTS assay for cell viability of HEK293 cells (AID 743288; active = well fitted curve in the direction sought with a large enough effect; an effect the other way counts as inactive or inconclusive; note: % is set by controls: 0 for no effect and ±100 for the full control effect; nearly all actives have a fitted effect of over 50% in size). The conditions noted are these: ATP luminescence (CellTiter-Glo), 18 h; max response: stronger effect = lower value. A digest of the protocol: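 Environmental chemicals tested in qHTS format against parental HEK293 cells; 18 h treatment, 37 C; read-out ATP luminescence (CellTiter-Glo), 30 min RT development.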
A short description of assay [19]: qHTS assay for cell viability of the p53RE-bla HCT-116 cell line (AID 743292; active = well fitted curve in the direction sought with a large enough effect; an effect the other way counts as inactive or inconclusive; note: % is set by controls: 0 for no effect and ±100 for the full control effect; nearly all actives have a fitted effect of over 55% in size). Summed up:
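ATP-based luminescent viability (CellTiter-Glo, 30 min RT) after 16 h compound treatment at 37 C of p53RE-bla HCT-116 cells, seeded at 4,000 cells/well and rested 5 h before dosing.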

Assay [20] addresses Nuclear receptor subfamily 1 group I member 2 (Rattus norvegicus) (UniProt Q9R1A7). Put plainly: qHTS assay for small molecule activators of the rat pregnane X receptor (rPXR) signaling pathway (AID 651751; call rule not given here; note: 0% is about no effect). The settings on record: rPXR reporter cells, luciferase (One-Glo), 24 h.

Peroxisome proliferator-activated receptor gamma (Homo sapiens), sequence (P37231 whole entry, looked up): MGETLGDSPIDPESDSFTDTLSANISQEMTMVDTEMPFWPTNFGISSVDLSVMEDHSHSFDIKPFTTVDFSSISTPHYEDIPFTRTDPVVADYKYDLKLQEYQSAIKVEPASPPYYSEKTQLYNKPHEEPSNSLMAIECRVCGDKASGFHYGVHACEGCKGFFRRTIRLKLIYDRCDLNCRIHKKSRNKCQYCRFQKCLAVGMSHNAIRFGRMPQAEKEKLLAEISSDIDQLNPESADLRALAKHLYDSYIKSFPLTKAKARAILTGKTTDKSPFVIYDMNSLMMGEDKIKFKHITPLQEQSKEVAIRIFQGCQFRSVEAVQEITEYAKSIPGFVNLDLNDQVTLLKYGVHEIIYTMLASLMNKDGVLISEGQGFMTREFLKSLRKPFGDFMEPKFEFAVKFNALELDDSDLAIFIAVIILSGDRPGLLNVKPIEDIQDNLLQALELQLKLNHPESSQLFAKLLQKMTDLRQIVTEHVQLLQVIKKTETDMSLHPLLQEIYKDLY
Peroxisome proliferator-activated receptor alpha (Homo sapiens), sequence (Q07869 whole entry, looked up): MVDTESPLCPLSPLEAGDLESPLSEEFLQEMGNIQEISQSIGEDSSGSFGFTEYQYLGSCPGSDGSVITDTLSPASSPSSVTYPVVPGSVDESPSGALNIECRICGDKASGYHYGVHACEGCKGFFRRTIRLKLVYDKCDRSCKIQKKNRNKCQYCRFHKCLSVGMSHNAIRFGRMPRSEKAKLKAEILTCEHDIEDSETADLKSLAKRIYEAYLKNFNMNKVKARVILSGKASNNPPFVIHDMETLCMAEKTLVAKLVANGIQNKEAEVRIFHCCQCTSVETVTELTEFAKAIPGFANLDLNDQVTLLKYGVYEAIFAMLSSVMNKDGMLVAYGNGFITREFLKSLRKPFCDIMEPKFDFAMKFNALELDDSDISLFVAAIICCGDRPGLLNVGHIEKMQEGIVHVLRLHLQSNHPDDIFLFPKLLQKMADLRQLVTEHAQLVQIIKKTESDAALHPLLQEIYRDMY
Retinoic acid receptor RXR-alpha (Homo sapiens), sequence (P19793 whole entry, looked up): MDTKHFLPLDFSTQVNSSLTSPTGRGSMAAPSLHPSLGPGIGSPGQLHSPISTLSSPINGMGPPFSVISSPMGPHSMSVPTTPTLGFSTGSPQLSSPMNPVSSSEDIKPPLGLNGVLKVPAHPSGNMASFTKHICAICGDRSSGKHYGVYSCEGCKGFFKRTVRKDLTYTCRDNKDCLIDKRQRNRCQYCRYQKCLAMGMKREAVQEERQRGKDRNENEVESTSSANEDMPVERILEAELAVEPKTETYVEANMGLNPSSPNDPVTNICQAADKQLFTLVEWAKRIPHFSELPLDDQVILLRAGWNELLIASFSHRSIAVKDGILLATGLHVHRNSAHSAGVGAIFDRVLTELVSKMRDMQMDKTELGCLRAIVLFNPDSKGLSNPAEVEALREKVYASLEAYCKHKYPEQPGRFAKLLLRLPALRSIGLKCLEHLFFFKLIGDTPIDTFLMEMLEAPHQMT
Thyroid hormone receptor beta (Homo sapiens), sequence (P10828 whole entry, looked up): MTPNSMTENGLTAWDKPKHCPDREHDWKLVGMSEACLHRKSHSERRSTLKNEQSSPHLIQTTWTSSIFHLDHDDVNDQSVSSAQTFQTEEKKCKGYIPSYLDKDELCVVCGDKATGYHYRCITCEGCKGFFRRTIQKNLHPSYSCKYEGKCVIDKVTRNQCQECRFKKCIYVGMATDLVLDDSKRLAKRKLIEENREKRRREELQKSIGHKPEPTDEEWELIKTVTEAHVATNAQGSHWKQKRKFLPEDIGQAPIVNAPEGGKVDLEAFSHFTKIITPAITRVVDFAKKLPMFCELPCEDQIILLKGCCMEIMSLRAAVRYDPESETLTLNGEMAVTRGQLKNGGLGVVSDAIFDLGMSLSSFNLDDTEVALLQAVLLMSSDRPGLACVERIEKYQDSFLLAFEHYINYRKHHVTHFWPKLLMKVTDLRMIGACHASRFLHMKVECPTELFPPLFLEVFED
Peroxisome proliferator-activated receptor delta (Homo sapiens), sequence (Q03181 whole entry, looked up): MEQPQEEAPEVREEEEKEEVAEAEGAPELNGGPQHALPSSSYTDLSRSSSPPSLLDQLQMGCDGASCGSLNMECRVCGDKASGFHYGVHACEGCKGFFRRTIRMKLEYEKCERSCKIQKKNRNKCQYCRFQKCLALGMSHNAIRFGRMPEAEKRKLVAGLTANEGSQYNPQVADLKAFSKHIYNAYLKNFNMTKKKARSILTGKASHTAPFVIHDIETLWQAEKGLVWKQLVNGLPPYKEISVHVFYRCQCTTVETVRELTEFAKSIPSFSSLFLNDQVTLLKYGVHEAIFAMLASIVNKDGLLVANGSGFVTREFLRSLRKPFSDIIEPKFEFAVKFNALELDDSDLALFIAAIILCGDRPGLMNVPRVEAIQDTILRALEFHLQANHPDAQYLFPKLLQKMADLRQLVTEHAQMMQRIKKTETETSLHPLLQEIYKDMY
Estrogen receptor (Homo sapiens), sequence (P03372 whole entry, looked up): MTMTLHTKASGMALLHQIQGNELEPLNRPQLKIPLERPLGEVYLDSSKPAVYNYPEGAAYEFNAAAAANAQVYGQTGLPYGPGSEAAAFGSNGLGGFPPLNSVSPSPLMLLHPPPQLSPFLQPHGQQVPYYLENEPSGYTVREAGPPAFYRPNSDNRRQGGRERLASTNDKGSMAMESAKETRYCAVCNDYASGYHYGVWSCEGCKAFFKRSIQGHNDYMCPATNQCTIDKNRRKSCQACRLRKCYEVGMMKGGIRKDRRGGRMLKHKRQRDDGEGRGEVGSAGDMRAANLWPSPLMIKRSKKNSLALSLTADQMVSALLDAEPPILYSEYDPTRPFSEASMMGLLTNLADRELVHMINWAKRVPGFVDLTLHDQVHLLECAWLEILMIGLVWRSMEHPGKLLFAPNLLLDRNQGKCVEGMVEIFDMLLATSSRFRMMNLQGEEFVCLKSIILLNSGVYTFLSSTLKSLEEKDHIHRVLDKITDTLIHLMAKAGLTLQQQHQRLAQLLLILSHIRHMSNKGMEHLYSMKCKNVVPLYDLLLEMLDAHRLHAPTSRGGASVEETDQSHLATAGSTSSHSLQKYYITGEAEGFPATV
Nuclear receptor subfamily 1 group I member 2 (Rattus norvegicus), sequence (Q9R1A7 whole entry, looked up): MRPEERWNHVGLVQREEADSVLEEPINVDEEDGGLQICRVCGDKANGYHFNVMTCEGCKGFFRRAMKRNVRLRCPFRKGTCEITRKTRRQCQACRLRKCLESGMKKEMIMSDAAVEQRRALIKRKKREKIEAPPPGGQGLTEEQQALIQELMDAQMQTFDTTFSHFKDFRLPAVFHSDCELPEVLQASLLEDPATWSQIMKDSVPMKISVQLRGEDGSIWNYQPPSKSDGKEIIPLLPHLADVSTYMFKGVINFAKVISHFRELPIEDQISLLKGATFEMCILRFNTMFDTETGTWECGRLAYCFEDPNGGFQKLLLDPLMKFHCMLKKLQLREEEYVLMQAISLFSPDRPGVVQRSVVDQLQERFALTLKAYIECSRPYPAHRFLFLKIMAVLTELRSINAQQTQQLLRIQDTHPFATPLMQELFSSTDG
Vitamin D3 receptor (Homo sapiens), sequence (P11473 whole entry, looked up): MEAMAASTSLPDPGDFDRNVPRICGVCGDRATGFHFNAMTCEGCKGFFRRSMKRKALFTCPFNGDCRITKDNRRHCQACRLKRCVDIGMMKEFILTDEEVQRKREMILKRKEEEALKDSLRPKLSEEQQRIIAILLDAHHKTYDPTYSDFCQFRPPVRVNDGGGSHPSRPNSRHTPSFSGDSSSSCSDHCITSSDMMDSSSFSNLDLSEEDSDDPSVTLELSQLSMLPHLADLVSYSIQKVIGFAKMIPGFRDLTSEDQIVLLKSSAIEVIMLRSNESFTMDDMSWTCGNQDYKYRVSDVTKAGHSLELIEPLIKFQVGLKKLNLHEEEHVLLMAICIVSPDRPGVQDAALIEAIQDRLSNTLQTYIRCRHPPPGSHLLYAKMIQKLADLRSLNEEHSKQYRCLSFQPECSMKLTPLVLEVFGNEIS

Take `Clc1ccc([C@]2(Cn3cncn3)C[C@H](Br)CO2)c(Cl)c1`: the Potency result in assay [1], in assay [2], in assay [4], in assay [5], in assay [6] and in assay [8] was “inactive” in each case. In addition, the Potency result in assay [9], in assay [16] and in assay [19] was “inactive” each time. In [3], the result was inactive. The max response in [7] was -0.873% and 8.46%; in [10], -15.4% and -0.171%; in [11] it was -14.1% (inactive) and -9.34% (inactive); in assay [15], -0.439% (inactive) and 5.59% (inactive); in assay [17], -1.87% (inactive) and -2% (inactive); in assay [18], -7.75% (inactive) and -8.79% (inactive). The activity change % (negative = inhibition) in [12] was 0.44% (inactive). The activation in assay [13] is -0.748% (inactive) and 2.17% (inactive); in assay [14], -0.98% (inactive) and 1.78% (inactive).
Take `Nc1ccc([N+](=O)[O-])cc1Cl`: the Potency result in assay [1], in assay [2], in assay [4], in assay [6], in [8] and in assay [9] was “inactive” in each case. Also, the Potency result in [16] and in [19] was “inactive” each time. Besides, the result in assay [3] was inactive. The max response in assay [7] was -7.96%; in [10], -11.1%; in assay [11], -1.45% (inactive); in assay [15], -5.45% (inactive); in assay [17] it was 3.06% (inactive); in assay [18], -1.89% (inactive). Further, the max response in [20] is 2.06% (inactive). In addition, the activity change % (negative = inhibition) in assay [12] is -8.47% (inactive). The activation in assay [13] was -0.946% (inactive); in assay [14] it was 3.47% (inactive).
`CCCCN(CC)C(=O)SCCC`: the Potency entry in assay [1], in [2], in assay [4], in [5], in [6] and in assay [8] was “inactive” each time. The Potency result in assay [9], in assay [16] and in assay [19] was “inactive” in each case. Moreover, in assay [3], the call was inactive. Further, the max response in [7] was -10.1%; in assay [10], -6.82%; in assay [11] it was 3.02% (inactive); in assay [15] it was 0.725% (inactive); in assay [17], -4.49% (inactive); in [18] it was -1.81% (inactive). The max response in assay [20] was 4.32% (inactive). The activity change % (negative = inhibition) in assay [12] was 1.78% (inactive). The activation in assay [13] was 2.73% (inactive); in assay [14], 0.496% (inactive).
`CCOc1ccc(C(C)(C)COCc2cccc(Oc3ccccc3)c2)cc1`: the Potency entry in assay [1], in assay [2], in assay [4], in [5], in assay [6] and in assay [9] was “inactive” each time. The Potency entry in [16] and in assay [19] was “inactive” in each case. In addition, the call in assay [3] was inactive. For the same compound, the max response in assay [10] is -7.02%; in [11], -7.6% (inactive); in [15], -1.64% (inactive); in [17] it was -4.24% (inactive); in [18], -6.28% (inactive). In assay [12], the activity change % (negative = inhibition) is 2.33% (inactive). The activation is -0.0413% (inactive) in assay [13] and 1.55% (inactive) in assay [14].
With `O=C1NCCN1Cc1ccc(Cl)nc1`, the Potency result in [1], in assay [2], in [4], in assay [6], in [8] and in assay [9] was “inactive” in each case. Also, the Potency result in [16] and in assay [19] was “inactive” throughout. Besides, the call in assay [3] was inactive. In addition, the max response is -14.8% in assay [10]; -0.72% (inactive) in assay [15]; 1.67% (inactive) in assay [17]; 1.96% (inactive) in [18]; 1.46% (inactive) in assay [20]. Besides, the activity change % (negative = inhibition) in assay [12] was 2.45% (inactive). Moreover, the activation was -0.206% (inactive) in assay [13] and -0.434% (inactive) in assay [14].
